# “And” between values parts separate entries of the source, which are not always exact repeats. Identical values can stand only once. The panel holds about 79,000 compounds, 15% with a hit somewhere; the sample as a whole holds those more often. Values without a mark were called inactive. The source made the active and inactive calls. Cut-off read from the data, not from the text of the source: active = growth inhibition above about 70%; inactive = the rest.
# Key:
# [1] = NCI Yeast Anticancer Drug Screen. Data for the rad50 strain (AID 155);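 note: 0% = growth of vehicle-only cultures of the same strain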; settings: S. cerevisiae rad50 strain growth inhibition, active compounds read high; at 50.0 µM unless noted
# Summary of the method: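 DNA repair mutant yeast, compound exposure, growth read-out; inhibition is taken relative to vehicle.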
# [2] = NCI Yeast Anticancer Drug Screen. Data for the mec2-1 strain (AID 157); settings: S. cerevisiae mec2-1 strain, active compounds read high; at 50.0 µM unless noted
# Summary of the method: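 Compounds were applied to mec2-1 yeast cells. Their growth was then compared with that of vehicle-treated cultures to give growth inhibition.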
# [3] = NCI Yeast Anticancer Drug Screen. Data for the sgs1 mgt1 strain (AID 161);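 note: 0% = growth of cultures given vehicle only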; settings: S. cerevisiae sgs1 mgt1 strain, active compounds read high; at 50.0 µM unless noted
# Summary of the method: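 Compounds are added to genetically altered yeast, and growth is compared with cultures given vehicle alone to give percent inhibition.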
# [4] = NCI Yeast Anticancer Drug Screen. Data for the cln2 rad14 strain (AID 165);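 note: 0% = growth equal to vehicle treated cultures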; settings: S. cerevisiae cln2 rad14 strain, active compounds read high; at 50.0 µM unless noted
# Summary of the method: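 Strain: cln2 rad14 yeast, altered in cell cycle control and DNA damage repair. Read-out: growth inhibition vs vehicle.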
# [5] = NCI Yeast Anticancer Drug Screen. Data for the bub3 strain (AID 167); settings: S. cerevisiae bub3 mutant strain, active compounds read high; at 50.0 µM unless noted
# Summary of the method: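 In this screen, a yeast mutant lacking normal mitotic checkpoint function is challenged with compound. Relative growth versus vehicle gives the inhibition value.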
# [6] = NCI Yeast Anticancer Drug Screen. Data for the mlh1 rad18 strain (AID 175); settings: S. cerevisiae mlh1 rad18 strain growth inhibition, active compounds read high; at 50.0 µM unless noted
# Summary of the method: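 A repair-deficient yeast strain is exposed to test compound, and growth is scored relative to vehicle-treated controls.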
SMILES,growth inhibition [1],growth inhibition [2],growth inhibition [3],growth inhibition [4],growth inhibition [5],growth inhibition [6]
CC1CC(NC(=S)N(C)C)CC(C)(C)C1 (centres undefined),6.9%,3.65%,18.8%,-10.8%,47.9%,3.55%
CC(C)C(=O)/C=C/c1ccc(Cl)cc1,0.95% and -1.3%,-18.9% and -16.6%,-16.1% and -10.2%,-66.7% and -44.9%,-0.75% and -28.1%,-16.9% and -8.65%
CCC1([N+](=O)[O-])COC(CCc2ccccc2)OC1 (centres undefined),6.3%,-20.9%,10.8%,-30.1%,-0.25%,-19.9%
CCOC(=O)CN=C1Nc2ccccc2C(=O)N2CSCC12 (centres undefined),-18%,-44.7%,-28.6%,-16.4%,-54.5%,-16.8%
O=C1OC(=O)C2C3CC(C(Br)C3Br)C12 (centres undefined),3.8%,-14.4%,7.8%,-36.5%,-1.2%,21.5%
O=C(O)C1C2OC3C(OC(=O)C31)C2Br (centres undefined),-9.6% and 3.1%,6.75% and -15.9%,-8.9% and 2.25%,6.4% and -34.2%,-2.35% and 1.3%,-4.65% and 25.3%
O=C(N/N=C/c1ccc(Cl)cc1)c1cccc([N+](=O)[O-])c1,-1.5%,7.7%,-3.6%,4.25%,8.35%,-5.7%
Cc1cccc(Cl)c1NC(=O)c1c(Cl)c(Cl)c(Cl)c(Cl)c1C(=O)O,11.4%,10.6%,-0.35%,-30.1%,-1.65%,22.2%
O=C(O)c1cccc(-c2ccccc2)c1O.O=C(O)c1cccc(-c2ccccc2)c1O.[Cu],41.2%,39.5%,21.6%,2.6%,33.9%,32.4%
CC(=O)OC1=C2OC(=O)C3(C2C=CC=C1)C1C=CC=CC13 (centres undefined),-17.9%,1.3%,2.8%,-2.45%,-13.8%,-1.95%
CC(=O)NCCc1c[nH]c2ccc(Cl)cc12,-33.5%,21.4%,-27.4%,-11.6%,26.8%,-10.1%
CN(C)C(C#CCO)c1ccccc1 (centres undefined),-30.5%,-13.2%,1.45%,-3.55%,-9.7%,4.8%
O=C(OCC(OC(=O)c1ccccc1)C(OC(=O)c1ccccc1)C(OC(=O)c1ccccc1)c1cnn(-c2ccccc2)n1)c1ccccc1 (centres undefined),0.55% and 30.4%,3.85% and 38.2%,-6.45% and 58.4%,-13.4% and 47.3%,-0.85% and 42.1%,12.9% and 34.9%
C(=C/c1ccccc1)/c1ccccc1,-6.45%,-16.1%,-25.6%,8.85%,-2.65%,-2.15%
CC1(C)C2CC(C(=O)O)C1C2 (centres undefined),2.75%,5.8%,2.05%,3.8%,-10.8%,-19.1%
O=C1c2ccccc2S(=O)(=O)c2c1cccc2[N+](=O)[O-],14.1%,-15.4%,3.6%,5.3%,-4.7%,15.7%
O=C1Cc2c(-c3ccc(Cl)cc3)cc(-c3ccccc3)nc2-c2ccccc2N1,-16.9%,-17.8%,-10.9%,4.95%,-11.2%,-52%
COc1cc(N=Nc2c(N)nc(N)[nH]c2=O)c(OC)cc1Cl,-8.45%,3.65%,-8%,5.05%,1.35%,3%
CSC(C1c2ccccc2N(c2ccc(C)cc2)c2[nH]c(=O)n(C)c(=O)c21)S(=O)(=O)c1ccc(C)cc1 (centres undefined),23.1%,0%,-21.8%,-29%,0.15%,16.6%
CNC(CCCCC1CCCCC1)C(=O)O (centres undefined),8.2%,3.4%,12.1%,-10.8%,-8.2%,-0.2%

SMILES,growth inhibition [1],growth inhibition [2],growth inhibition [3],growth inhibition [4],growth inhibition [5],growth inhibition [6]
CCOC(OCC)C(=O)NC(Cc1ccccc1NC(=O)c1ccccc1)c1ccc2c(c1)OCO2 (centres undefined),35.6%,-1.05%,3.9%,4.8%,3.25%,21.4%
Cc1ccc(N(C)S(=O)(=O)c2ccccc2)cc1,11.4%,-31.3%,15.4%,4.25%,22.6%,4.55%
O=C1CN(Cc2cccc(Cl)c2)CC(=O)N2Cc3ccccc3CN12,34.4%,-1%,14.2%,-10.8%,8.9%,-11.5%
CCCCN(CCCC)CC(=O)NC(=O)c1ccccc1,-9.55%,-5.55%,3.35%,-38.5%,10.8%,-14.3%
Clc1ccccc1Br,2.85%,-11.2%,4.65%,0.55%,2.25%,-8.3%
COc1cc(C)c(C)c(OC(=O)c2c(C)c(C)c(OC)c(C)c2OC)c1C,10.3%,-17.1%,11.3%,8.9%,23.6%,16.1%
COC(=O)c1[nH]c(=O)c2ccc([N+](=O)[O-])cc2c1O,-15.7%,0.15%,-14.9%,16.1%,-6.05%,-0.4%
C=C1CC2CC[C@@]34C[C@@H]5O[C@@H]6C(O[C@H]7CC[C@H](CC(=O)OC8[C@@H](C)C9OC%10C[C@]%11(C[C@@H]%12O[C@@]%13(C[C@@H](C)[C@@H]%12O%11)C[C@H](C)[C@@H]%11OC%12CC(C(O)CO)OC%12C[C@@H]%11O%13)OC%10CC9O[C@H]8C[C@H]8O[C@@H](CC[C@@H]1O2)C[C@@H](C)C8=C)O[C@@H]7[C@@H]6O3)C5O4 (some centres undefined),79.8% (active),74.6% (active),76.5% (active),69.8%,83.2% (active),78.5% (active)
N#CC(C(=O)C(=O)Nc1nccs1)c1ccccc1 (centres undefined),5.85%,-0.85%,4.75%,41.9%,17.2%,16%
Cc1cccc2c1/C(=C1/c3ccccc3C(=O)c3cccc(C)c31)c1ccccc1C2=O,-4.85%,-24.1%,-3.45%,14.3%,-1.2%,-6.15%
CN(C)CC1CCCCCC(CN(C)C)C1=O (centres undefined),-17.9% and 38%,8.3% and 2.75%,-1.85% and 25.9%,0.45% and -28.4%,-10.4% and -1.65%,16.8% and 12.9%
CC(C)OC(=O)Nc1cccc(Cl)c1F,15.9%,-10.8%,-6.2%,-0.75%,8.2%,8.65%
Cc1ccc(S(=O)(=O)C2CC(=O)N(c3ccc(F)c(Cl)c3)C2=O)cc1 (centres undefined),-26.6%,4.55%,-7.6%,-19.2%,4.2%,-11.7%
C=CCn1c(=O)c2ccccc2[n+]2c(C)c(C(=O)OCC)sc12,-26.9%,-16.2%,-2.65%,-14.5%,2.45%,-19.6%
N#Cc1ccc2c(c1)-c1cc(C#N)ccc1C2c1ccccc1,8.95%,-10.8%,-3.45%,-42.5%,-4.8%,-6.95%
Clc1ccc(C(=Nc2ccccc2)C(Nc2ccccc2)c2ccc(Cl)cc2)cc1 (centres undefined),4.75%,-5.15%,17.8%,8.75%,3.8%,19.4%
C=C1CC[C@@H](C)[C@](C)(CCc2ccoc2)C/C=C\C=C/1C(=O)O,23.7%,30.8%,18.6%,48.1%,25.6%,61.6%
COC(=O)C1(C)C=C(Nc2ccccc2)C(=O)N1c1ccccc1 (centres undefined),-3.45%,-19.8%,6.2%,21.8%,23.4%,2.25%
COC(=O)C(Br)C(CCCN1C(=O)c2ccccc2C1=O)OC (centres undefined),27.5%,7.55%,45.9%,8.5%,39.9%,19.1%
